Measured values as given in PubChem BioAssay (NCI).
About 83,000 compounds went through this panel and 20% of them were active in at least one assay; those are over-represented in the sample as a whole.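 A percent growth of 40 corresponds to 60% growth inhibition; 0 means no net growth; -100 means all cells died. Active threshold: below 10.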 Calls of active or inactive are those of the source.

Columns and labels:
Test in all cases: NCI-60 one-dose screen, 48 h (100 = growth as untreated, 0 = no growth, -100 = all killed)
Details in all cases: 10 µM unless noted
NCI-H23 lung = system: NCI-H23 lung
NCI-H226 lung = system: NCI-H226 lung
NCI-H322M lung = system: NCI-H322M lung
HOP-62 NSCLC = system: HOP-62 NSCLC
NCI-H460 lung = system: NCI-H460 lung
HOP-92 NSCLC = system: HOP-92 NSCLC
NCI-H522 lung = system: NCI-H522 lung
A549/ATCC NSCLC = system: A549/ATCC NSCLC
786-0 renal = system: 786-0 renal
COLO 205 colon = system: COLO 205 colon
DU-145 prostate = system: DU-145 prostate
K-562 leukemia = system: K-562 leukemia
MALME-3M melanoma = system: MALME-3M melanoma
MDA-MB-231 breast = system: MDA-MB-231 breast
RXF 393 renal = system: RXF 393 renal
SF-268 CNS = system: SF-268 CNS
SF-295 CNS = system: SF-295 CNS
SF-539 CNS = system: SF-539 CNS
UACC-257 melanoma = system: UACC-257 melanoma
M14 melanoma = system: M14 melanoma

Measured: growth

Nc1nnc(C(=O)c2cnc3n(c2=O)CCCCC3)s1
inactive: NCI-H23 lung 96.7% | NCI-H226 lung 92.4% | NCI-H322M lung 103% | HOP-62 NSCLC 101% | NCI-H460 lung 108% | HOP-92 NSCLC 98.4% | NCI-H522 lung 98% | A549/ATCC NSCLC 102% | 786-0 renal 101% | COLO 205 colon 118% | DU-145 prostate 103% | K-562 leukemia 92.3% | MALME-3M melanoma 101% | MDA-MB-231 breast 90.4% | RXF 393 renal 104% | SF-268 CNS 96.6% | SF-295 CNS 101% | SF-539 CNS 94.3% | UACC-257 melanoma 101%

C[C@H]1[C@H](C)CC[C@]2(CO)CC[C@]3(C)C(=CC[C@@H]4[C@@]5(C)Cc6c([nH]c7ccccc67)C(C)(C)[C@@H]5CC[C@]43C)[C@H]12
inactive: NCI-H23 lung 74.6% | NCI-H226 lung 76.9% | NCI-H322M lung 72.3% | HOP-62 NSCLC 89% | NCI-H460 lung 66.8% | HOP-92 NSCLC 101% | A549/ATCC NSCLC 81% | 786-0 renal 76.1% | COLO 205 colon 95.1% | DU-145 prostate 71.1% | K-562 leukemia 52.4% | MALME-3M melanoma 46.9% | MDA-MB-231 breast 88.8% | RXF 393 renal 84.1% | SF-268 CNS 74.5% | SF-295 CNS 81.2% | SF-539 CNS 96% | UACC-257 melanoma 108% | M14 melanoma 92.8%
active: NCI-H522 lung -12.7%

COc1cc(C(=O)c2cnc(-c3ccc4cc[nH]c4c3)[nH]2)cc(OC)c1OC
inactive: NCI-H23 lung 22.9% | NCI-H226 lung 26.2% | NCI-H322M lung 36.3% | HOP-62 NSCLC 12.7% | MALME-3M melanoma 48.9% | RXF 393 renal 34.4% | SF-268 CNS 10% | UACC-257 melanoma 62.3%
active: NCI-H460 lung -9.07% | HOP-92 NSCLC -2.58% | NCI-H522 lung -17.4% | A549/ATCC NSCLC 8.91% | 786-0 renal -8.83% | COLO 205 colon -55.3% | DU-145 prostate -1.47% | K-562 leukemia 8.98% | MDA-MB-231 breast -48% | SF-295 CNS 5.4% | SF-539 CNS -5.7% | M14 melanoma 4.97%

O=S(=O)(NCCCNc1nccc(-c2c(-c3cccc(O)c3)nc3occn23)n1)c1ccc(Br)cc1
inactive: NCI-H23 lung 101% | NCI-H226 lung 103% | NCI-H322M lung 113% | HOP-62 NSCLC 124% | NCI-H460 lung 97.1% | HOP-92 NSCLC 108% | NCI-H522 lung 94.3% | A549/ATCC NSCLC 98.2% | 786-0 renal 106% | COLO 205 colon 31.9% | DU-145 prostate 97% | K-562 leukemia 67.3% | MALME-3M melanoma 11.5% | MDA-MB-231 breast 64.3% | RXF 393 renal 82.6% | SF-268 CNS 97.1% | SF-295 CNS 111% | SF-539 CNS 110% | UACC-257 melanoma 18.4% | M14 melanoma 29%
